High-throughput results (PubChem BioAssay)
Hits are enriched below; roughly 2.8% of the tested compounds scored in any of these assays.
KKLEB tox – reduces viability of KKLEB cystic fibrosis airway cells | activity change (cytotoxicity), % at 5 µM | AID 602141 | hit rate 0.36% among 360,000 | KKLEB CF airway cells viability, ATPlite luminescence, overnight; stronger effect = lower value; cells stimulated with P. aeruginosa culture filtrate;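 active means corrected activity change at or below -50% at 5 µM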
HIF-2a block – HIF-2a inhibition; 786-0 RCC cells HIF-2a reporter, luciferase luminescence, overnight; inhibition, % at 18.8 µM; hit rate 0.72% among 360,000;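 active means inhibition of the luminescence signal of 40% or more relative to plate controls, in a single-dose primary screen at 18.75 µM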
CF NFkB block – cystic fibrosis NF-kB activation inhibition; KKLEB NF-kB-GFP reporter, PAF-induced, GFP fluorescence overnight; inhibition, % at 5 µM; hit rate 0.86% among 360,000; AID 588850;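 active means at least 50% inhibition at 5 µM, scaled per plate between neutral and stimulator controls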;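 further: PAF is a Pseudomonas aeruginosa culture filtrate used as stimulus; plate controls were PAF-stimulated DMSO wells for no effect and unstimulated DMSO wells for full effect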
Shn3 3UTR inh – Schnurri-3 reporter inhibition in Clone20 osteoblasts. AID 588674. hit rate 0.52% among 360,000. inhibition, % at 12.5 µM. Clone20 osteoblast Shn3 3'UTR firefly luciferase, 24 h;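 active means mean inhibition of at least 75% with every replicate also reaching 75%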;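 further: 0% = median of neutral control wells and 100% = pilot-screen positive control compound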
MITF TRPM1 inh – reduces MITF-dependent TRPM1 promoter luciferase signal; SK-MEL-5 TRPM1 promoter luciferase, 24 h; AID 488899; inhibition, % at 12.5 µM; hit rate 0.83% among 330,000;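 active means mean inhibition across replicates of 60% or more, whatever share of single replicates reaches that level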
Peg3 prom inh – inhibitors of Peg3 promoter. HeLa PEG-Prom luciferase reporter, luminescence, overnight. inhibition, % at 20 µM. hit rate 1.7% among 360,000. AID 588405;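 active means inhibition of at least 50% at 20 µM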
Active calls of the source: *; nt = no result given; ! = not confirmed by another sample.

SMILES	KKLEB tox	HIF-2a block	CF NFkB block	Shn3 3UTR inh	MITF TRPM1 inh	Peg3 prom inh
COC(=O)c1cc(S(=O)(=O)NCCc2ccc(Cl)cc2)c[nH]1	-8.5	17.9	50.7*	24.1	nt	-330.0
N=c1c2c(ncn1Cc1ccco1)Oc1c(ccc3ccccc13)C2c1ccccc1 (stereo not drawn)	-31.3	-51.4	33.7	9.3	15.4	80.1*
CCOC(=O)CSC1=NC(=O)/C(=C/c2ccc(Br)cc2)S1	-16.3	-129.9	41.7	-79.6	53.5	74.5*
NS(=O)(=O)c1ccc(CCNC(=O)c2ccc(NC3=NC4CS(=O)(=O)CC4S3)cc2)cc1 (stereo not drawn)	3.9	13.1	-4.6	26.6	-1.3	3.9
O=[N+]([O-])c1cc(S(=O)(=O)O)cc([N+](=O)[O-])c1NN(c1ccccc1)c1ccccc1	6.6	8.7	-15.2	-37.4	2.5	8.6
CC(C)CN(C(=O)COC(=O)c1ccc([N+](=O)[O-])s1)c1c(N)n(Cc2ccccc2)c(=O)[nH]c1=O	15.4	-10.6	-2.7	3.5	60.5*	-12.7
C[C@]12CCC(=O)C=C1CC[C@@H]1[C@@H]2[C@@H](O)C[C@@]2(C)[C@H]1CC[C@]2(O)C(=O)CO	2.7	29.9	72.7*	-9.3	-11.4	-5.3
CCNC(=O)N(C)c1c(CC)nc2ccc(C(=O)Nc3cccc(OCC(=O)N(C)C)c3)cn12	-0.4	6.4	-2.2	-3.2	nt	6.9
O=C(Nc1ccc2c(c1)OCCO2)c1coc2ccccc2c1=O	3.8	16.6	24.8	49.9	72.6*	3.3
Cc1ccc(S(=O)(=O)c2cc3c(=O)n4cccc(C)c4nc3n(Cc3ccncc3)c2=N)cc1	-10.3	17.1	18.7	-6.2	19.1	16.4
CCN1CCN(c2ccc(S(=O)(=O)N3CCCCC3)cc2NC(=O)/C=C/c2cccc(OC)c2OC)CC1	11.3	14.8	5.0	-9.6	78.0*	68.4*
CC(=NNC(=S)Nc1cccc(C)c1)c1ccccn1	-7.1	-215.1	-12.1	93.0*	72.2*	-55.5
CCCCN(C)CC(O)Cn1cc(/C=C/C(=O)c2ccc(C)cc2)c2ccccc21 (stereo not drawn)	-8.3	-51.6	16.1	-1.6	7.1	100.2*
COc1ccc(OC)c2[nH]c(C(=O)N/N=C/c3ccccc3O)cc12	-19.7	3.2	-1.7	92.6*	59.7	63.4*
CCOC(=O)c1sc(NC(=O)CSc2nnc(C(C)C)n2CC)nc1C	-8.7	5.0	-4.3	25.8	1.7	52.0*
O=C(NC(=S)Nc1ccc2oc(=O)ccc2c1)c1cccc(Cl)c1	-13.0	-44.9	26.0	-16.2	3.7	-46.5
Cc1cc(C)n(-c2nc(SCCN(C)C)c3c4c(sc3n2)CCCC4)n1	-31.0	-270.6	12.4	52.9	10.1	82.6*
Cc1nc2ccccc2c(N)c1C(=O)/C=C/c1ccccc1	-11.9	-9.9	-14.1	-1.5	2.7	72.0*
CCCCN(C(=O)c1cccc2c(=O)c(C)c(-c3ccccc3)oc12)c1ccccc1	0.5	20.7	-0.2	-19.2	5.7	24.9
CC(=O)c1c(C)n(-c2ccc(Br)cc2)c2ccc(O)cc12	10.1	27.9	44.8	5.9	-3.1	11.9
COc1ccc(N(C)S(=O)(=O)c2cccc(C(=O)Nc3nc4ccccc4[nH]3)c2)cc1	0.9	-42.4	-7.6	23.4	1.4	12.9
Cc1cc(Sc2nc(N)ncc2[N+](=O)[O-])ncn1	-2.2	3.3	37.6	59.4	24.3	78.9*
CCCC[n+]1ccn(C2=C([O-])c3ccccc3C(=O)/C2=N\S(=O)(=O)c2ccccc2)c1	1.1	-4.6	13.3	14.6	96.0*	20.0
CCC(=O)c1ccc2c(c1)OCCO2	1.0	-17.9	24.8	-13.8	0.0	-1.0
C[C@@]12C(=O)Nc3cc(F)ccc3C(=O)N1[C@H]1c3cc(Br)ccc3OC[C@@H]1[C@@H]2c1ccccc1	-12.9	-7.8	13.4	13.1	9.6	54.0*
SMILES	KKLEB tox	HIF-2a block	CF NFkB block	Shn3 3UTR inh	MITF TRPM1 inh	Peg3 prom inh
CC(NCCCOc1cccc2ccccc12)c1ccccc1 (stereo not drawn)	-11.6	14.4	28.6	-28.5	9.7	94.0*
CCN(CC)c1ccc(CNCc2cccs2)cc1	8.6	-33.3	-31.4	8.8	-8.5	-54.9
C/C(=N\NC(=O)C1COc2ccccc2O1)c1ccccn1 (stereo not drawn)	-10.1	-33.1	-4.2	79.1	83.3*	51.1*
O=C(C1=C[C@H](C2CC2)C[C@H](OCc2ccc(CO)cc2)O1)N1CCOCC1	-6.2	3.4	19.8	-14.5	6.5	-3.6
Cc1nc(-c2ccc(Cl)cc2)sc1C1(C)CC(c2cccc(F)c2)=NO1 (stereo not drawn)	-6.2	-198.1	-24.0	-45.8	-47.8	-110.0
CN(C)c1ccc(C=c2c3cc(O)ccc3n3c2cc(-c2ccccc2)[n+]3C)cc1	-8.3	-72.7	-71.0	72.0	90.1*	46.5
CCN1CCN(Cc2ccc(NC(=O)c3cc(NC(=O)c4cc(C)on4)cc(OC)c3)cc2C(F)(F)F)CC1	4.9	-28.2	15.5	-8.8	49.5	57.4*!
CCN1C/C(=C\c2cccc([N+](=O)[O-])c2)C(=O)/C(=C/c2cccc([N+](=O)[O-])c2)C1	-57.3*	96.9*	93.9*	95.0*	92.5*	105.4*
Cc1ccc(NC(=O)c2cc(S(=O)(=O)NCCC3=CCCCC3)ccc2F)cc1F	-3.5	-2.7	0.0	92.0*	14.5	24.4
COc1cc(OC)nc(Nc2nc(C(N)CCc3ccccc3)cs2)n1 (stereo not drawn)	-17.2	16.4	11.1	-2.4	nt	15.7
CN(C)CC/C=C1\c2ccccc2Sc2cc(F)c(Cl)cc21	5.0	13.1	11.7	42.1	-78.8	61.6*
O=C(CNc1cccc([N+](=O)[O-])c1)N/N=C/c1ccc([N+](=O)[O-])o1	9.3	-23.0	-23.9	17.5	77.9*	14.2
CCOC(=O)C1CCN(C(=O)c2ccccc2)c2scc(-c3ccccc3)c2C1=O (stereo not drawn)	5.7	-9.6	-7.2	14.4	nt	3.3
CC1CCCCN1C(=O)c1cc2ccccc2cc1O (stereo not drawn)	-10.3	13.3	1.4	2.9	5.4	16.7
COc1ccccc1NC(=O)Nc1nc(CC(=O)NCc2c(F)cccc2F)cs1	-8.0	-27.7	-11.2	-8.7	-1.0	20.8
COc1ccc(NC(=O)c2ccc(C)cc2)c[n+]1[O-]	7.4	-38.7	-7.4	7.5	-14.7	-34.9
CCN(Cc1ccccc1)S(=O)(=O)c1ccc(C(=O)N(CCCN(C)C)c2nc3c(C)c(C)ccc3s2)cc1	-23.9	-2.3	30.0	-10.9	-4.4	92.9*
Cn1c(-c2ccccc2)c(C(=O)CCl)c2ccccc21	-86.4*	27.9	97.8*	59.8	92.4*	54.7*
CCCCC1CCC(C(=O)N(CC(C)C)c2c(N)n(CCCC)c(=O)[nH]c2=O)CC1 (stereo not drawn)	-10.6	18.1	13.1	51.5	73.9*	13.7
O=C1CSC(=S)N1c1cccc(O)c1	-17.7	48.4*	42.9	6.9	-7.3	31.9
CCCCC1CCC(C(=O)N(CCCC)c2c(N)n(CCCC)c(=O)[nH]c2=O)CC1 (stereo not drawn)	-7.0	18.5	12.8	69.4	91.1*	21.3
COc1ccc(C2C3=C(Nc4ncnn42)c2ccccc2CCC3)cc1 (stereo not drawn)	-7.0	11.1	0.0	7.3	-6.8	18.9
Cc1onc(-c2ccccc2Cl)c1C(=O)NCc1nnnn1-c1ccc(F)c(F)c1	7.5	1.2	17.8	-18.8	nt	22.3
